Source: PubChem (The Scripps Research Institute Molecular Screening Center)
MsrA act: activates bovine MsrA enzyme. purified bovine MsrA, absorbance read-out. activation, % at 10.6 µM. 360,000 tested, 0.3% active. AID 602163; in the data active = activation above about 7.5%;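 note: 0% = vehicle and 100% = reference activator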
PG9 binder: binds the HIV-1 gp120 antibody PG9; inhibition, % at 6.7 µM; 360,000 tested, 0.43% active; TR-FRET gp120-PG9 antibody binding; in the data active = inhibition above about 8.5%
rCAG RNA binder: r(CAG) repeat RNA binding; TO-PRO-1 dye displacement fluorescence; inhibition, % at 3 µM; 370,000 tested, 1.3% active;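 active = inhibition above the plate cutoff, the mean of all test compounds on that plate plus 3 SD, cut at about 35% in these data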;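 note: 0% = DMSO alone and 100% = 100 µM mitoxantrone as full dye displacement; higher means more dye released from RNA so lower well fluorescence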
MsrA inh: inhibits bovine methionine sulfoxide reductase A; AID 651718; 360,000 tested, 0.75% active; inhibition, % at 15.5 µM; purified bovine MsrA, absorbance read-out; in the data active = inhibition above about 4.5%;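 note: 0% = vehicle wells with enzyme and 100% = reference inhibitor wells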
sPLA2-III inh: Blocks human group III sPLA2 activity | Q9NZ20 | QFRET BODIPY PC-A2 liposome hydrolysis, fluorescence | AID 743126 | 370,000 tested, 0.56% active | inhibition, % at 12.2 µM;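 active = inhibition above mean plus 3 SD of compounds lying within the high and low control bounds, cut at about 19% in these data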;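 note: 0% = median of test compound wells and 100% = no enzyme DMSO wells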
Target sequence (Q9NZ20 whole entry, looked up): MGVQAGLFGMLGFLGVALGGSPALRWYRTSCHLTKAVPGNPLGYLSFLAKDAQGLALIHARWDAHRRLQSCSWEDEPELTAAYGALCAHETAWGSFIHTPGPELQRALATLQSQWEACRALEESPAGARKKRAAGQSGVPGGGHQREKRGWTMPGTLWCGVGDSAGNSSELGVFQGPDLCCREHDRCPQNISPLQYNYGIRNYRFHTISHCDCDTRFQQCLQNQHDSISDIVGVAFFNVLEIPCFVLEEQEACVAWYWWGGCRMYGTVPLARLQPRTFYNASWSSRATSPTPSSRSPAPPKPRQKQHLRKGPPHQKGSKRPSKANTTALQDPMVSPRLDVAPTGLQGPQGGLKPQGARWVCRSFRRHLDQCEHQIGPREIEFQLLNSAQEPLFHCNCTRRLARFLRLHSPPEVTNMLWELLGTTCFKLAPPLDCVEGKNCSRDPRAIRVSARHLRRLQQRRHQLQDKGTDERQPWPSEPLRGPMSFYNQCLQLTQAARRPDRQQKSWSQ
hGIII sPLA2 conf: human GIII-sPLA2 inhibition, confirmation; shares compounds with sPLA2-III inh; recombinant hGIII-sPLA2, BODIPY PC-A2 QFRET fluorescence; inhibition, % at 12.2 µM; 2,000 tested, 34% active; AID 743280;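 active = mean inhibition across triplicates above the hit cutoff set in the earlier primary screen, cut at about 19% in these data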;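 note: 0% = enzyme with DMSO and 100% = DMSO wells lacking enzyme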
535nm interf: 535nm fluorescence interference, HGIII-sPLA2 counter-screen | shares compounds with sPLA2-III inh | BODIPY FL product fluorescence interference, QFRET | inhibition, % at 12.2 µM | 2,000 tested, 8.5% active;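 active = average inhibition above the solvent-only control mean plus 3 SD, cut at about 6% in these data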;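 note: 0% = DMSO with substrate plus product and 100% = DMSO with substrate alone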
BODIPY interf DR: 535nm optical interference dose response, HGIII-sPLA2 counter-screen | AID 743455 | shares compounds with sPLA2-III inh | BODIPY FL product fluorescence interference, cell-free | IC50, µM | 240 tested, under 10 active;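 active = IC50 at or below 10 µM; inactive = IC50 above 10 µM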
* marks the source's active call; other numbers are inactive results; . = no result given. Most compounds without a hit are left out; they make up all but 3.2% or so of the library.

SMILES	MsrA act	PG9 binder	rCAG RNA binder	MsrA inh	sPLA2-III inh	hGIII sPLA2 conf	535nm interf	others
CCCC(=O)NC(c1ccc(Cl)cc1)c1ccc2cccnc2c1O (stereo not given)	-3.5	-1.7	6.3	0.8	22.2*	24.1*	-4.8
CNC(C#Cc1ccccc1)c1ccccc1C(F)(F)F (stereo not given)	.	.	.	.	-0.2	.	.
O=C(CNc1ccc(Cl)cc1)NNC(=S)NCc1ccccc1	-1.3	1.7	5.5	-0.5	25.4*	37.8*	4.2	BODIPY interf DR=>122
O=C(O)CCN1C(=O)c2ccc(NC(=O)c3cccs3)cc2C1=O	3.9	2.2	1.1	2.2	5.5	.	.
CC1=C(C(=O)N(C)C)CC(CC(=O)NCc2cccc3ccccc23)C(=O)N1CCCN1CCCC1=O (stereo not given)	-10.2	-0.8	2.1	0.1	21.2*	-2.8	-7.0
O=C(CNc1cccc(Cl)c1)NNC(=S)NCc1ccccc1	-2.1	-1.1	1.5	0.0	26.8*	32.2*	-0.9	BODIPY interf DR=>122
CCCCC(=O)Nc1c2c(nn1-c1cccc(C)c1C)CS(=O)(=O)C2	-0.8	1.3	0.7	0.4	20.2*	0.7	1.4
CCCCn1c(NC(=O)c2ccccc2)c(C#N)c2nc3ccccc3nc21	-0.4	1.3	15.4	-0.5	7.2	.	.
CCOC(=O)C(=NC(C)CC)NNc1cccc(C(F)(F)F)c1 (stereo not given)	-1.6	-0.4	-5.6	0.0	23.7*	34.8*	1.2	BODIPY interf DR=>122
O=C(Cc1ccc(Nc2nc(=S)[nH]c3ccccc23)cc1)NC1CCCCC1	.	2.0	15.5	3.6	21.3*	13.7	-0.5
O=C(N/N=C/c1sc2ccccc2c1O)c1cccc2ccccc12	-6.8	-8.9	13.5	4.4	31.1*	8.5	5.4
CN(CCCS(=O)(=O)[O-])c1ccc(/C=C/c2ccc3ccccc3[n+]2C)cc1	-1.8	-23.9	3.0	0.7	21.4*	5.9	-6.8
COc1ccc(/C=N/Nc2cc(C)nc(N3CCOCC3)n2)cc1OC	1.4	-0.6	-5.0	3.2	2.3	.	.
CCOc1ccc(CCNC(=O)c2ccccn2)cc1OCC	.	.	.	.	1.4	.	.
CCOC(=O)C1(C)CCN1C(=O)Cc1ccc(OC)cc1 (stereo not given)	-2.8	1.6	2.1	0.1	24.8*	7.1	-3.6
COc1cc2c(cc1C=O)OC(C)C2 (stereo not given)	-3.8	0.6	-2.0	1.0	2.6	.	.
Cc1c(C(=O)NNC(=S)NCc2ccc(Cl)cc2)oc2ccccc12	-3.0	3.0	30.7	0.8	24.2*	14.2	15.9*
CCCCNC(=O)C1(C)CCN1C(=O)Cc1ccc(OC)cc1 (stereo not given)	-1.8	0.2	1.7	-0.6	5.5	.	.
S=C(NCc1ccccc1)Nc1cccc(Cl)c1	2.7	-2.5	-3.2	1.0	-2.4	.	.
COC(=O)N1C(=O)[C@](Cc2ccccc2)(c2ccccc2)N1C(=O)OC	-3.6	-0.3	4.2	-1.3	2.3	.	.
NC(=O)N/N=C/c1ccc(-c2cccc(C(F)(F)F)c2)o1	-3.0	-1.8	2.0	3.9	4.9	.	.
O=C(CC(C(=O)O)c1ccc(Cl)cc1)c1ccc(Cl)c(Cl)c1 (stereo not given)	1.6	0.1	30.8	0.9	-15.2	.	.
CCCCC(=O)NC(c1ccccc1OC)c1ccc2cccnc2c1O (stereo not given)	-9.5	-0.9	0.9	0.9	30.7*	27.7*	-11.4	BODIPY interf DR=>122
COC(=O)[C@]12C[C@H](CC(=O)NCc3cccs3)C(=O)N(Cc3ccc(Cl)cc3Cl)C1=C[C@H](C(C)(C)C)O[C@@H]2C	.	.	5.2	.	-6.8	.	.
CN(Cc1ccccc1)C(=O)OCc1cn(Cc2ccccc2)nn1	.	.	-1.8	.	-1.7	.	.
CCOC(=S)SCC(=O)Nc1nc(C)c(C)s1	-5.8	0.3	1.0	1.1	19.4*	-3.0	-7.7
COc1ccc(CCNC(=O)c2cnc3ccccn3c2=O)cc1	1.5	-0.1	1.1	3.6	21.0*	-5.2	-4.0
